Rows were chosen to be rich in hits. Some 2.2% of all compounds tested hit in one or more screens of this group.
TDP-43 yeast inh – rescues yeast growth from TDP-43 toxicity; TDP-43 expressing yeast growth rescue, BacTiter-Glo, 24 h; Potency, µM (doses to about 46.1 µM), inactives show at the top dose growth rescue (activation), most hits filed as activators; hit rate 1.8% among 410,000; also: % of control where 0% means no effect; nearly all actives have a fitted effect of over 50% in size
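Luminescence from BacTiter-Glo reports growth of TDP-43-expressing yeast after 24 hr at 30 deg C with compound. Cells were raffinose-pregrown to mid-log, then seeded in galactose medium at OD600=0.02.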
Mito fusion yeast – blocks mitochondrial division or promotes mitochondrial fusion | AID 485298 | hit rate 0.23% among 320,000 | S. cerevisiae fusion-defective mutant growth rescue, CellTiterGlo 48 h | Potency, µM (top dose mostly 46.1 µM), without a hit: at the top dose growth rescue (activation), usual class: activators; also: % of control where 0% means no effect; nearly all actives have a fitted effect of over 45% in size
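Compounds are tested for their ability to restore growth of mitochondrial fusion-defective yeast strains at non-permissive 37C in YPEG medium over 48 hours. Viability is quantified by luciferase luminescence.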
aSyn yeast inh – rescues yeast growth from alpha-synuclein toxicity; Yeast expressing alpha-synuclein, growth rescue, BacTiter-Glo, 24 h; hit rate 0.14% among 370,000; Potency, µM (series often up to 46.1 µM), without a hit: top-dose growth rescue (activation), hits mostly activators; also: % of control where 0% means no effect; nearly all actives have a fitted effect of over 65% in size
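Screening used galactose-induced yeast with toxic alpha-synuclein levels, exposed to compound for 24 hr at 30 deg C. Cell growth, read with BacTiter-Glo luminescence, gave the measured signal.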
ERG-DNA inh – ERG Ets/DNA interaction inhibition; fluorescence polarization, His-ERG Ets domain / labelled DNA; Potency, µM (doses to about 76.9 µM), for inactives: top-dose FP activity, negative = inhibition, most hits filed as inhibitors; hit rate 0.028% among 370,000; active = well fitted inhibition curve with a large enough effect in the polarisation, with a control signal flat; inconclusive = small, poorly fitted or top-dose-only effect, or effect the other way, or a change in a side signal; inactive = no such curve, though single readings can be large or run the other way; the % refers to the polarisation;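 also: polarization taken with two DNA probes labelled with fluorescein and Texas red; % of control where 0% means no effect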
Target sequence (P11308 whole entry, looked up, the tested form may be a part): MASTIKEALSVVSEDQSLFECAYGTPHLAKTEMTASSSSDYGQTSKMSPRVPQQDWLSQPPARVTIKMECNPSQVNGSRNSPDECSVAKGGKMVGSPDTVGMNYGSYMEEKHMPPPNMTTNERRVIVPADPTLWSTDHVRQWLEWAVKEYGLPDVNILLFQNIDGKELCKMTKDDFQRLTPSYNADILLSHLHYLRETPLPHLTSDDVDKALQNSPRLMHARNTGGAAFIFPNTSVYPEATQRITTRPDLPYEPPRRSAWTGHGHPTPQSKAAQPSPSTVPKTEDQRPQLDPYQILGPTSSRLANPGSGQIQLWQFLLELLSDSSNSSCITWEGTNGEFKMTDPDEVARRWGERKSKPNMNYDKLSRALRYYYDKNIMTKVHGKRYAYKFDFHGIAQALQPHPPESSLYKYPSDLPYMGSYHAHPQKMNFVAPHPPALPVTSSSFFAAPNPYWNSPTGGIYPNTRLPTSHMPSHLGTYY
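His-tagged ERG Ets domain (1 uM in the protein solution; 300mM KCl, 50mM Tris-HCl, 1mM EDTA, 1mM DTT, pH 7.5) received compound, then a probe mix of 5 nM fluorescein-DNA and 100nM Texas-615-DNA. Fluorescence polarization was read for both dyes.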
Abeta yeast res – A-beta toxicity reversal in yeast; Potency, µM (titrated, usually from 46.1 µM), hits mostly activators; AID 1347071; yeast expressing A-beta42, growth rescue, OD600, 48 h; response scale: 0% DMSO, 100% iron-clioquinol control; hit rate 0.063% among 410,000; also: nearly all actives have a fitted effect of over 55% in size
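Growth rescue measured by 600 nm absorbance after 48 h yeast culture at 30 C with compound. Values normalized between DMSO and an equimolar ferric chloride plus clioquinol control.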
FUS yeast rescue – suppressors of FUS proteinopathy in yeast | S. cerevisiae FUS-expressing, growth rescue, OD600, 24 h | Potency, µM (series often up to 76.6 µM), usual class: activators | hit rate 0.24% among 390,000 | AID 1347120;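 also: plate controls were DMSO vehicle for no effect and reference control for full effect; nearly all actives have a fitted effect of over 55% in size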
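Yeast FUS proteinopathy model; galactose-induced FUS (2%), starting OD 0.005. Cpds in dilution series, 24hr, 30C, 99% humidity. Abs 600 nm growth. Pos ctrl CP55940 (top 92uM final); neg ctrl DMSO.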
An asterisk follows results filed as active; i = inactive; ? = inconclusive; / = not tested or not shown; [ ] = remark or other dose. Unless noted, calls follow the shape of the dose curve; as a rule, active = well fitted curve in the direction sought with a large enough effect; inconclusive = small, poorly fitted or top-dose-only effect, or another doubt; inactive = no such curve, though single readings can be large; an effect the other way counts as inactive or inconclusive. Potency is read from the fitted curve at half-maximal effect.

SMILES	TDP-43 yeast inh	Mito fusion yeast	aSyn yeast inh	ERG-DNA inh	Abeta yeast res	FUS yeast rescue
Cc1ccc(-c2nonc2NC(=O)c2ccco2)cc1	25µM*	-2%	-12%	-4%	/	i
Cc1nnc2n1N=C(c1ccc(F)cc1F)CS2	9%	-4%	-6%	0%	i	i
Cc1cccc(C(=O)O/N=C2\CCCc3ccccc32)c1	11µM*	4%	0%	-6%	i	i
O=C(Nc1ccc(S(=O)(=O)N2CCOCC2)cc1)C1CCN(S(=O)(=O)c2ccc(F)cc2)CC1	14µM*	5%	-4%	31%	i	?
NC(=S)N/N=C/c1cccc(/C=N/NC(N)=S)c1	-8%	2%	-6%	5%	i	i
O=C(NC1CCCCN(Cc2cccc(F)c2)C1=O)c1ccc(F)cc1 (centres undefined)	/	/	/	/	/	i
CN(c1ccccc1)S(=O)(=O)c1ccc(NC(=O)c2ccc(F)cc2)cc1	29%	/	3%	-4%	i	i
CCc1ccccc1NC(=O)c1ccc2c(SCC(=O)O)c3c(nc2c1)CCC3	8%	/	/	6%	i	i
CCCC(=O)c1ccc(OC(=O)c2c(-c3ccccc3Cl)noc2C)cc1	9%	/	/	0%	i	i
COc1ccc(C(=O)N2CC3(CC(c4cccc(NC(=O)COc5ccc(Cl)cc5)c4)=NO3)C[C@@H]2C(N)=O)cc1 (some centres undefined)	4%	15%	2%	12%	i	35µM*
O=C(OCc1nc2scc(-c3ccccc3)c2c(=O)[nH]1)c1ccco1	35µM*	-1%	5%	11%	?	i
Clc1cccc(N2CCN(c3ncnc4c3nc3n4CCCCC3)CC2)c1	18µM*	/	/	-6%	i	?
O=C1c2ccccc2C(=O)N1CCc1csc(-c2ccc(F)cc2)n1	?	7%	?	0%	i	i
COc1ccc(CCNC(=O)CCc2c(C)nc3c(c(C)nn3-c3ccccc3)c2C)c(OC)c1	21%	/	/	8%	i	i
COc1ccc(-c2ccc(CN3C(CC(C)C)C(=O)N(Cc4cn(CC5CCCCC5)nn4)CCS3(=O)=O)cc2)cc1OC (centres undefined)	6%	/	-5%	/	i	i
CCCCCCCCN1C(=O)[C@H](CC(=O)NCc2ccccc2)C[C@@]2(C(=O)OCC)CCC=C12	13%	/	10%	/	i	?
Cc1ccc(C(=O)N/N=C/C=C/c2ccccc2)cc1	-23%[9.22 µM]	5%	-3%	-2%	i	i
COc1ccc2nc(SCC(=O)c3c(C)[nH]c4ccccc34)nc(C)c2c1	10%	/	/	4%	i	i
O=C(CSc1c2c(nc3ccc(Cl)cc13)CCCC2)N1CCN(c2ccc(Cl)cc2)CC1	18µM*	/	/	8%	i	?
CC(C(=O)NCCCc1ccccc1)n1cccc1C(=O)c1ccccc1 (centres undefined)	?	22µM*	6%	-5%	i	i
COc1ccccc1N1CCN(C(=O)c2cccc(Oc3ccccc3)c2)CC1	35µM*	-35%	5%	8%	i	i
CC1CCN(c2cc(N)c(Cl)cc2[N+](=O)[O-])CC1	18µM*	-8%	?	4%	i	i
CC(=O)c1ccc(NC(=S)N2c3ccccc3CC2C)cc1 (centres undefined)	16µM*	-8%	?	3%	i	i
O=[N+]([O-])c1ccc(Oc2ccc(S(=O)(=O)Nc3ccccc3)cc2)cc1	2.8µM*	?	3%	-11%	i	i
C(=N\Nc1nc(-c2ccccn2)nc2ccccc12)/c1ccccc1	/	-4%	13µM*	/	/	/
SMILES	TDP-43 yeast inh	Mito fusion yeast	aSyn yeast inh	ERG-DNA inh	Abeta yeast res	FUS yeast rescue
OC(c1ccco1)c1nc(-c2ccc(F)c(Cl)c2)cs1 (centres undefined)	13µM*	/	1%	/	i	i
Cc1ccc(-c2nc(CS(=O)(=O)CC(=O)Nc3ccc(Br)cc3F)c(C)o2)cc1	7%	/	/	8%	i	i
Oc1ccc(/C=N/n2c(COc3ccccc3)n[nH]c2=S)c(O)c1	14%	-2%	0%	-3%	i	i
COc1ccc(F)cc1S(=O)(=O)NCCc1csc(-c2ccc(Cl)cc2)n1	?	/	/	0%	i	?
COC(=O)[C@H]1C[C@H](OC(=O)NCc2ccccc2F)[C@@]2(O)CN(S(=O)(=O)c3ccc(C)cc3)CC2[C@H]1C(=O)OC (some centres undefined)	22%	/	3%	/	i	i
Cc1c(C(=O)NCc2ccc3c(c2)OCCO3)sc(=O)n1Cc1ccc2c(c1)OCO2	?	/	-1%	/	i	?
CCN(C(=O)[C@H]1CC(=O)O[C@@H]1c1ccccc1)c1ccccc1	/	/	/	/	/	i
O=C(O)CCSc1ccc2ccccc2n1	18µM*	5%	1%	8%	i	i
CCc1ccc(NCc2cc3cc4c(cc3n(CC(=O)Nc3ccc(Cl)cc3)c2=O)OCO4)cc1	11%	/	4%	6%	i	i
Cc1cccc2c(=O)[nH]c3c(-c4nc(-c5ccc(Cl)cc5)cs4)c(O)cn3c12	/	/	-7%	/	/	/
COc1ccc(CCNC(=O)CCn2c(=O)c3ccccc3n(Cc3ccccc3F)c2=O)cc1OC	1%	/	/	0%	i	i
CN(CC1COc2ccccc2O1)C(=S)Nc1ccccc1 (centres undefined)	13µM*	/	14%	3%	?	i
Cc1ccc(SCC(=O)O/N=C(\N)c2cccnc2)cc1	10µM*	1%	1%	2%	i	i
COc1ccc(C(=O)Nc2ccc(N(C)Cc3ccccc3)c(C(=O)O)c2)cc1	24%	/	/	0%	i	i
